Source: ChEMBL document CHEMBL1961873, “Compounds: GSK PKIS; Assays: Nanosyn kinase panel” (2012)

Molecular target: Protein kinase C beta type (Homo sapiens) (UniProt P05771)
Conditions: at 1 µM
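Further: GSK PKIS screen, average inhibition of the PKC-beta2 splice variant.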

Protein kinase C beta type (Homo sapiens), sequence (P05771 2-671 limits assumed): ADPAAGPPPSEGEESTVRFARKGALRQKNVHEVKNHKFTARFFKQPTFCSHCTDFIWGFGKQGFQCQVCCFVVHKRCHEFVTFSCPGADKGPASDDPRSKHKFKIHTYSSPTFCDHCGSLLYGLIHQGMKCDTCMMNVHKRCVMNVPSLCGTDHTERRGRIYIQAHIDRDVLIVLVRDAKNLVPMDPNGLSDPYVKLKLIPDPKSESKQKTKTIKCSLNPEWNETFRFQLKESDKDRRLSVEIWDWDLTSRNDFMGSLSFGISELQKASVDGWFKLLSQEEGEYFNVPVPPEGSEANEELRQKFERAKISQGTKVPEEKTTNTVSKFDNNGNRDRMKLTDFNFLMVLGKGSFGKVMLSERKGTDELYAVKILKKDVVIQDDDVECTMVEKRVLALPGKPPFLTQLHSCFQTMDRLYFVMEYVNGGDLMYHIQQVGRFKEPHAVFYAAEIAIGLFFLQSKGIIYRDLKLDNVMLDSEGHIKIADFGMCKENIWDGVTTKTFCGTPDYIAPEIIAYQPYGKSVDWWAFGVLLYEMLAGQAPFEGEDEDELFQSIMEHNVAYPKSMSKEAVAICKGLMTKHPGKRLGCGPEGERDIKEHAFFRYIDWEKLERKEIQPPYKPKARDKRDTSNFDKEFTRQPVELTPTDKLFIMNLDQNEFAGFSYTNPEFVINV

Structure (SMILES)	inhibition [%]
Fc1cccc(COc2ccc(Nc3ncnc4cc(-c5ccc[nH]5)sc34)cc2Cl)c1	2.94
CCN1CCC(CC(=O)Nc2n[nH]c3nc(-c4cccs4)c(Br)cc23)CC1	2.84
NC(=O)c1ccc(-c2nc(-c3ccccn3)c(-c3ccc4c(c3)OCO4)[nH]2)cc1	5.1
CCn1c(-c2nonc2N)nc2c(C#CC(C)(C)O)nc(OC[C@@H](N)c3ccccc3)cc21	23.1
CCn1c(-c2nonc2N)nc2cncc(C(=O)N3CC[C@H](N)C3)c21	45.6
Cc1ccc(NC(=O)c2ccnc(N3CCCC3)c2)cc1-c1ccc(C(=O)NCC2CC2)cc1	2.94
COc1cc(C)c(NC(=O)CN(C)C)cc1Nc1nc(Nc2cccc(F)c2C(N)=O)c2cc[nH]c2n1	0.55
CCn1c(-c2nonc2N)nc2cnc(Oc3cccc(NC(=O)c4ccc(OCCN5CCOCC5)cc4)c3)cc21	42.4
Nc1nc(-c2ccc3c(c2)C(=Cc2cc(Br)c(O)c(Br)c2)C(=O)N3)cs1	1.78
COc1ccc(-c2ccncc2)cc1C(N)=O	2.35
CC1=C(C(=O)Nc2ccc3[nH]ncc3c2)C(c2ccc(Cl)c(Cl)c2)CC(=O)N1 (stereo not given)	0.61
Fc1cccc(COc2ccc(Nc3ncnc4sc(-c5cccs5)cc34)cc2Cl)c1	0.44
CN1CCC(C(=O)Nc2n[nH]c3nnc(-c4ccccc4)cc23)CC1	1.6
Cc1nn(C)c2cc(N(C)c3ccnc(Nc4cccc(S(N)(=O)=O)c4)n3)ccc12	6.99
COC(=O)Nc1nc2cc(Oc3ccc(NC(=O)Nc4cccc(C(=O)O)c4)cc3)ccc2[nH]1	0.44
